CCHFV vOTU inh: blocks the CCHF virus ovarian tumor domain protease; CCHFV vOTU protease, Pep-AMC fluorescence; inhibition, % at 11.5 µM; 0.55% of 370,000 active; further: 0% = vehicle wells with enzyme and 100% = no enzyme wells
GDH-TPI inh: GDH-TPI coupled enzyme inhibition counter-screen | inhibition, % at 4.8 µM | 1.2% of 360,000 active | GDH-TPI coupled enzyme counterscreen, NADH absorbance | AID 588335;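 further: 0% = DMSO wells and 100% = wells lacking the enzyme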
RecA splice inh: blocks M. tuberculosis RecA intein splicing; P9WHJ3; cell-free RecA intein splicing, fluorescence; inhibition, % (concentration not given with the values); 0.75% of 290,000 active; AID 2221; in the data active means inhibition above about 30%;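 further: 0% = vehicle wells and 100% = reference inhibitor control wells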
Target sequence (P9WHJ3 whole entry, looked up, canonical isoform): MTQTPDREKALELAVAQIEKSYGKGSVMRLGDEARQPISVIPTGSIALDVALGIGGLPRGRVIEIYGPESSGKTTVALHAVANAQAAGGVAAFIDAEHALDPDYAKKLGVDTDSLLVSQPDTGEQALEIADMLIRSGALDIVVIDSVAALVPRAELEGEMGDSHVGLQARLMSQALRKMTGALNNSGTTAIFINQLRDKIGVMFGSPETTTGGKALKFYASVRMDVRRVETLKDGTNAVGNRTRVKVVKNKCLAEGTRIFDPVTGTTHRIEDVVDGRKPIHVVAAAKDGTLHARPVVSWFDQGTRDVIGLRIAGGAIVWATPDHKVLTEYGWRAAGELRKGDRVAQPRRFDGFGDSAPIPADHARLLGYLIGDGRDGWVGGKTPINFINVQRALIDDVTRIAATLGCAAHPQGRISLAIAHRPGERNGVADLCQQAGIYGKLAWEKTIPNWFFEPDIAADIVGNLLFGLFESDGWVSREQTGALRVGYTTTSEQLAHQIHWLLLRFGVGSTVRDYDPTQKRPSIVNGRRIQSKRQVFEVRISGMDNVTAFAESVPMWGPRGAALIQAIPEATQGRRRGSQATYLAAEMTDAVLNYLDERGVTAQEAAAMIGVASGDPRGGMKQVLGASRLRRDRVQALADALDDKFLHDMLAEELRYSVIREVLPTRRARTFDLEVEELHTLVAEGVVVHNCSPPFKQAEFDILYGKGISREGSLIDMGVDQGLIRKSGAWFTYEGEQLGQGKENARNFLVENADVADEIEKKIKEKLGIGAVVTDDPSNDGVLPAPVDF
Mtb bLac sens: beta-lactam sensitization of Mtb H37Rv; inhibition, % at 25 µM; 0.27% of 330,000 active; AID 434955; M. tuberculosis H37Rv growth with meropenem, percent inhibition; call rule not given here;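 further: growth measured after seven days incubation then overnight dye step; 0% = bacteria only wells and 100% = bacteria with antibiotic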
FBA Mtb inh: inhibitors of M. tuberculosis fructose-bisphosphate aldolase; P9WQA3; purified M. tuberculosis FBA, fluorescence read-out; inhibition, % at 1 µM; 2.3% of 360,000 active; in the data active means inhibition above about 27%;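 further: 0% = vehicle and 100% = reference inhibitor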
* = called active by the depositor; i = inactive; u = inconclusive; x = not tested or not shown; + = active, no number. Rows were chosen to be rich in hits. Some 4.2% of all compounds tested hit in one or more screens of this group. Unless noted, no stated cut-off is given here; in the data, active means inhibition above about 30%; inactive means the rest.

SMILES | CCHFV vOTU inh | GDH-TPI inh | RecA splice inh | Mtb bLac sens | FBA Mtb inh
COc1ccc(S[C@]2(C(=O)N3CCN(c4ncccn4)CC3)CC(=O)N(c3ccc(OC)cc3)[C@@H]2c2ccc(OC)cc2)cc1 | -2 | x | x | x | x
COc1ccccc1C(=O)NC1CCCCN(C)C1=O (stereo not given) | -6 | x | x | x | x
COc1ccc(/C=N/NC(=O)C(=O)Nc2ccccn2)cc1OC | -5 | 43* | -3 | -7 | -2
CCOC(=O)C1Nc2c(cc(C(F)(F)F)cc2[N+](=O)[O-])C2c3ccccc3CC12 (stereo not given) | -7 | 5 | -4 | 99 | -2
CCCC1(C)Nc2ccccc2-c2nc3ccccc3n21 (stereo not given) | -248 | 21 | -56 | 0 | 179*
CCn1c(C)csc1=NC(=O)c1ccccc1O | 5 | 37* | 1 | -3 | 0
COC(=O)[C@@]12CCCCC3=C1N(CCC3)C(=O)[C@H]2CC(=O)N1CCSCC1 | -6 | x | x | x | x
COc1ccccc1-c1ccc(C(=O)O)o1 | -3 | 5 | 0 | 6 | 131*
Cc1cc(=O)oc2c3c(cc(OCC(=O)N4CCC[C@H]4C(=O)O)c12)OC(C)(C)CC3 | -222 | 26 | -4 | -2 | +
O=C1N=C(N2C=CC(=C3C=CNC=C3)C=C2)/C(=C/N=NC(=O)c2ccccc2O)S1 | 21 | 53* | -4 | 0 | -5
COc1cccc(/C=C2\Oc3cc(OCC(=O)N4CCC[C@H]4C(=O)O)ccc3C2=O)c1 | 6 | 36* | -3 | 6 | 1
CCCCN(C(=O)CCC(=O)Nc1cc(C)on1)C(C(=O)NC1CCCC1)c1ccc(OCC)cc1 (stereo not given) | 37* | -6 | 2 | 9 | -2
Nn1c(SCC(=O)Nc2ccc(OCc3ccccc3)cc2)nnc1-c1cc(-c2ccc(Cl)cc2)n[nH]1 | 2 | x | x | x | x
CN1C(=O)[C@@H]2[C@H](C1=O)[C@@H]1C(=O)Nc3ccccc3C(=O)N1[C@@H]2c1ccc(F)cc1 | -2 | 6 | -3 | -20 | 4
C#CCNC(=O)C[C@@H]1C(=O)N2CCCC3=C2[C@@]1(C(=O)OCC)CCC3 | 7 | x | x | x | x
CCOc1ccc(/C=N/NC(=O)c2ccc(Cn3cc([N+](=O)[O-])cn3)o2)cc1 | 6 | 42* | 1 | -3 | -5
CCOC(=O)CN1N=C(/C=C/c2ccc(OC)cc2)CCC1=O | 17 | 38* | -3 | -13 | 1
Cn1c(SCC(=O)NCc2ccc(F)cc2)ncc(C(=O)Nc2ccccc2)c1=O | -10 | 6 | 6 | -7 | 6
CC1=CN2C(=NC(=O)CC2(C)C(=O)N(CC(=O)NC2CCCC2)c2cc(C)cc(C)c2)C=C1 (stereo not given) | -113 | 3 | 1 | -2 | 144*
O=C(COC(=O)c1cc(-c2ccc(F)cc2)nc2ccccc12)NCC1CCCO1 (stereo not given) | -18 | 10 | 1 | 6 | 27
Cc1ccc(S(=O)(=O)c2c(C)nn(C(C)(C)C)c2OC(=O)c2ccco2)cc1 | 8 | 3 | -3 | 4 | 189*
FC(F)(F)C(F)(F)C(F)(F)c1nc2nc(Cl)c(Cl)nc2[nH]1 | 0 | 34* | x | x | 14
N#C/C(=C\c1ccc(OCc2ccc(F)cc2)cc1)C(=O)Nc1cccc(C(=O)O)c1 | 1 | 73* | 2 | 48 | -6
CCCN1CCN(C(=O)c2cc3c(s2)-c2ccccc2OC3)CC1 | -284 | 33* | -42 | u | 186*
COC(=O)[C@]12C[C@H](CC(=O)NCc3ccc(C)o3)C(=O)N(Cc3ccccc3)C1=C[C@H](C1CCCC1)O[C@@H]2C | 26 | x | x | x | x
SMILES | CCHFV vOTU inh | GDH-TPI inh | RecA splice inh | Mtb bLac sens | FBA Mtb inh
CCN1C(=O)c2cccc3c(S(=O)(=O)N(C)C)ccc1c23 | -73 | 16 | x | x | 20
COc1ccc2sc(-c3ccc(S(C)(=O)=O)cc3)c(C#CCO)c2c1 | -4 | 34* | x | 2 | 21
Cc1cccc(-n2c(N)c(-c3nc4ccccc4n3C)c3nc4ccccc4nc32)c1 | -7 | 15 | -21 | 63 | 7
Cc1c(CC(=O)NCC(=O)NCC(=O)O)c(=O)oc2c(C)c3oc4c(c3cc12)CCCC4 | 2 | 8 | -6 | 0 | 10
CC(C)(C)N(Cc1cn(CC2CCCCC2)nn1)S(=O)(=O)c1ccc(F)cc1Br | 9 | x | x | x | x
O=C(O)CN1C(=O)/C(=C\c2cc(Br)ccc2OCc2ccccc2Cl)SC1=S | 25 | 13 | 23 | 1 | 6
CCCOC(=O)c1c(N)n(Cc2cccs2)c2nc3ccccc3nc12 | -87 | 11 | 18 | 14 | 173*
O=C(NCCc1ccccc1)c1nc2nc(-c3cccs3)cc(C(F)(F)F)n2n1 | -104 | 31* | -4 | -1 | +
CCOc1ccc(-n2c(C)cc(/C=N/Nc3nc(C)cc(=O)[nH]3)c2C)cc1 | 16 | 36* | -1 | 57 | 3
COc1ccc(/C=N/Nc2nn3cnnc3c3ccccc23)cc1 | 16 | 35* | -2 | 1 | -3
CCCCC(=O)Nc1cc([N+](=O)[O-])ccc1Cl | 11 | -5 | 0 | 11 | 5
CSC(=Cc1ccc(C(=O)c2ccc(C)cc2)n1C)S(C)=O (stereo not given) | 21 | x | x | x | x
COc1ccc(/C=N/NC(=O)C(=O)NCc2cccnc2)cc1OC | -6 | 28 | -2 | 2 | 4
Cc1cccc(NC(=O)Nc2ccccc2C(=O)N2CCCC2)c1 | -5 | x | x | x | x
Cn1c2ccccc2c(=O)n2c(=O)c3ccccc3cc12 | x | x | 93* | -2 | x
O=C(Oc1cccc(-n2cnnn2)c1)c1ccco1 | 11 | -4 | 43* | -10 | 5
COC(=O)[C@]1(Cc2ccccc2)NC=C(C(=O)c2ccc(F)cc2)[C@@H]1c1ccccc1 | -5 | x | x | x | x
C=C1CC(C(=O)N/N=C/c2ccc(O)cc2)C1 | -17 | 4 | 3 | -10 | 4
O=C(O)c1ccc(N=Nc2c(O)[nH]c3ccccc23)cc1 | -6 | 35* | 4 | 1 | -5
COc1ccc(/C=C/C(=O)Nc2cccc(S(=O)(=O)NC3=NCCCCC3)c2)c(OC)c1 | 7 | 36* | x | -1 | 4
COc1ccc(-c2oc3ccc(N4CCOCC4)cc3c2C#CC2(O)CCCCC2)cc1 | -24 | 29 | -1 | 38 | 68*
C[C@H]1CN(c2ccc(N3CCNC[C@@H]3C)cc2C#N)CCN1Cc1ccccc1 | 1 | x | x | x | x
Cc1cccn2c(=O)c(/C=C(\C#N)C(=O)NC3CCS(=O)(=O)C3)c(N3CCC(C(N)=O)CC3)nc12 (stereo not given) | -38 | 0 | i | -7 | 192*
NC(=O)COc1ccc(/C=C2\C(=O)ON=C2c2ccccc2)cc1 | 11 | -1 | x | 3 | -1
O=c1oc(-c2ccccc2Cl)nc2ccsc12 | 9 | 3 | 35* | 97 | 5
COc1ccc(CNC(=O)CSc2nc3c([nH]2)c(=O)n(C)c(=O)n3C)cc1 | 6 | x | x | x | x
COC(=O)[C@]12C[C@H](CC(=O)NCc3cccs3)C(=O)N(Cc3ccccc3)C1=C[C@H](C(C)C)O[C@@H]2C1CC1 | 7 | x | x | x | x
Nc1ccc2nc(-c3ccc(N)c(Cl)c3)[nH]c2c1 | -142 | 32* | -21 | -11 | 119*
NC(=O)NCCCC(=O)NCC(c1ccccc1Cl)c1c[nH]c2ccccc12 (stereo not given) | 4 | 1 | 4 | 4 | 26
CCOP(=O)(Nc1cccc2oc(=O)c3ccccc3c12)OCC | -113 | 3 | x | x | 116*
